Experimental findings from the emibetuzumab library of Makowski et al. (2022) are described below.

The chains are these.
B1: VH:VL chains; a variant is named by its letters at X, in order (parent)
chain 1: QVQLVQSGAEVKKPGASVKVSCKASGYTFTDYXMHWVRQAPGQGLEWMGXVNPNXXXTTYNQKFEGRVTMTTDTSTSTAYMELRSLRSDDTAVYYCARXNXLDXWGQGTTVTVSS
chain 2: DIQMTQSPSSLSASVGDRVTITCSVSSSVSSIYLHWYQQKPGKAPKLLIYSTSNLASGVPSRFSGSGSGTDFTLTISSLQPEDFATYYCQVYSGYPLTFGGGTKVEIK

This is one part of the list. How many sequences the whole screen found active is unknown.

Variants of B1 are the subject of the experiment. Description: yeast display scFab, FACS + sequencing. The settings on record: with MET. A digest of the protocol: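 Heavy-chain CDR mutant scFab yeast surface library, enriched by two magnetic rounds on HGFR-Fc-coated Protein A beads and then by FACS. Cells were labelled with 1 nM HGFR-Fc in PBSB with 1% milk and anti-Myc for 3 h at room temperature, and the top 50% antigen-positive cells were gated. Round-3 sorted and input populations were deep sequenced in two replicates. Antigen binding call: positive if a sequence occurred in both antigen-positive samples, negative if it occurred only in input.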
As to SRGRGFAA, the antigen binding call is given as “no binding”.

For the variant SGEGGAGA, the antigen binding call was “no binding”.

Consider SRARGAGA, for which the antigen binding call is “binds”.

Take SRARGAAA: the antigen binding call is “binds”.

As for DAARGAAA, the antigen binding call is “no binding”.

On to ARAASAGA, for which the antigen binding call is listed as “no binding”.

Take SEEGTDWD: the antigen binding call is reported as “no binding”.

As for VATGDDVD, the antigen binding call was “no binding”.

For FKTKNYAD, the antigen binding call is on record as “no binding”.

Regarding DKEGGDVV, the antigen binding call is listed as “no binding”.

As for FRGESSGA, the antigen binding call is on record as “binds”.

With FRGESAAA, the antigen binding call was “binds”.

FRGESAGA: the antigen binding call is reported as “binds”.

As to FTGTGSGA, the antigen binding call was “no binding”.

For the variant FRGRDYGA, the antigen binding call is on record as “no binding”.

As to YAAGSDVY, the antigen binding call was “no binding”.

With DGGKNDGD, the antigen binding call is “no binding”.

In the case of DGTGGAGA, the antigen binding call was “no binding”.

Turning to DTGGDAGV, the antigen binding call is recorded as “no binding”.

With DATGGDVV, the antigen binding call is recorded as “no binding”.

Take FTEEGDGV: the antigen binding call was “no binding”.

In the case of YRAESSGV, the antigen binding call is reported as “binds”.

Consider YRAKSSGV, for which the antigen binding call was “binds”.

As for YRAGSSGV, the antigen binding call is “binds”.

As to YAEESSGV, the antigen binding call is on record as “no binding”.

In the case of VAGAGDVV, the antigen binding call is on record as “no binding”.

Turning to FARKSFGS, the antigen binding call was “no binding”.

For the variant YRRRGSVA, the antigen binding call is “binds”.

With YRKRGSSA, the antigen binding call was “binds”.

In the case of YRRRGSSA, the antigen binding call was “binds”.

On to YAKRGSWA, for which the antigen binding call was “no binding”.

On to DEGGTSLD, for which the antigen binding call is reported as “no binding”.

Consider VTAGDAGD, for which the antigen binding call is reported as “no binding”.

With YKARGAAD, the antigen binding call is “binds”.

For YKGKGDAD, the antigen binding call is reported as “no binding”.

Consider VEAGDAGD, for which the antigen binding call was “no binding”.

For the variant YKAKGAGD, the antigen binding call is listed as “binds”.

YKAEDVGD: the antigen binding call is “no binding”.

On to YKAGDAGD, for which the antigen binding call was “binds”.

Take YKAKGAAD: the antigen binding call is on record as “binds”.

As to FAEGDDVV, the antigen binding call is listed as “no binding”.

Regarding ARAKTSWV, the antigen binding call was “no binding”.

For the variant ARAAGDWV, the antigen binding call was “no binding”.

As to ARARGSWV, the antigen binding call is listed as “binds”.

On to FRKRGSAV, for which the antigen binding call is recorded as “binds”.

As for AEERDSVV, the antigen binding call is recorded as “no binding”.

For the variant FRKAAVAV, the antigen binding call was “no binding”.

As to AEAGDAVV, the antigen binding call was “no binding”.

As for FRGRGSLV, the antigen binding call was “binds”.

Take ARAGGSVV: the antigen binding call is reported as “binds”.

With FTTGGSAV chain 1 M48I, the antigen binding call is on record as “no binding”.

SEARSYLV: the antigen binding call was “no binding”.

Consider SEARSDVD, for which the antigen binding call is listed as “no binding”.

Regarding FRARGSWV, the antigen binding call is reported as “binds”.

As for FTKAASWV, the antigen binding call was “no binding”.

As for FRGRGSAV, the antigen binding call was “binds”.

As to FRGRGSVV, the antigen binding call is “binds”.

Turning to FRGRGSWV, the antigen binding call was “binds”.

On to FRGRDVAV, for which the antigen binding call is on record as “no binding”.

On to DAGTGAGD, for which the antigen binding call is on record as “no binding”.

Turning to SETTDDAV, the antigen binding call is given as “no binding”.

Take SEARSSLV: the antigen binding call was “no binding”.

For the variant YAEESSSA, the antigen binding call is recorded as “no binding”.

FARGGYVA: the antigen binding call is listed as “no binding”.

On to YRRKGSSA, for which the antigen binding call is given as “binds”.

Turning to DRRGDSSA, the antigen binding call is “no binding”.

As to YRRGDSSA, the antigen binding call is “binds”.

Consider DRREDSSA, for which the antigen binding call is recorded as “no binding”.

For the variant FRRGGASA, the antigen binding call is listed as “binds”.

Turning to YRRGSSSA, the antigen binding call is “binds”.

In the case of VAAKSAAA chain 1 R38K, the antigen binding call was “no binding”.

Turning to ATGGDDWF, the antigen binding call is reported as “no binding”.

Turning to VEGGGDWS, the antigen binding call was “no binding”.

As to SEARNAGD, the antigen binding call is listed as “no binding”.

On to VKGRADWA, for which the antigen binding call was “no binding”.

Regarding VTGGSDVY, the antigen binding call is “no binding”.

On to DARGGSSA, for which the antigen binding call is listed as “no binding”.

As for FRGRDFSA, the antigen binding call is “no binding”.

In the case of YRRGGSSA, the antigen binding call is “binds”.

Take FEETDASA: the antigen binding call is “no binding”.

Turning to FRGKDASA, the antigen binding call is on record as “binds”.

FAEGDDSA: the antigen binding call was “no binding”.

Regarding YRRGGASA, the antigen binding call is “binds”.

As to FAGGGDGA, the antigen binding call was “no binding”.

Take FATEGASA: the antigen binding call is “binds”.

In the case of STGGDDVY, the antigen binding call was “no binding”.

As to VAGTGDWD, the antigen binding call was “no binding”.

For DTGKDAGD, the antigen binding call is listed as “no binding”.

For the variant SETGGDVA, the antigen binding call is listed as “no binding”.

Regarding SEARSAVS, the antigen binding call was “no binding”.

Regarding SEEASSSA, the antigen binding call is “no binding”.

For the variant DRGRDSSA, the antigen binding call is on record as “no binding”.

Regarding YTGTSSSA, the antigen binding call is “no binding”.

Turning to YRRRDSSA, the antigen binding call is “binds”.

YRRGGSVA: the antigen binding call was “binds”.

As for VTGGDDVY, the antigen binding call is listed as “no binding”.

With YTGGDDVV, the antigen binding call is given as “no binding”.

Take FRGRGSSA: the antigen binding call is “binds”.

Take FRGGGSSA: the antigen binding call is “binds”.

FKGEGSSA: the antigen binding call is listed as “no binding”.

Consider YEGGGSSA, for which the antigen binding call was “no binding”.

Regarding DTGRADWA, the antigen binding call is listed as “no binding”.

DTREGDVD: the antigen binding call is “no binding”.

In the case of YKRGDASS, the antigen binding call is recorded as “binds”.

For YKRGDSSS, the antigen binding call is “binds”.

Regarding YKRGDDSS, the antigen binding call is reported as “no binding”.

Turning to DGRGDALS, the antigen binding call is recorded as “no binding”.
